Assay results: PubChem BioAssay (EPA / NIEHS)
Activity calls are given as the source filed them. Rule for the calls: active = hit-call score of the fitted dose curve at least 0.9, where 1 is the maximum; inactive = score below 0.9.

What follows are compounds tested on DNA damage-inducible transcript 3 (DDIT3), DDIT3 (gene 1649) (assay: LTEA_HepaRG_DDIT3: Life Technologies and Expression Analysis (LTEA) Assay for DNA damage-inducible transcript 3 (DDIT3) using HepaRG (AID 2283488)). Conditions: mRNA level, 48 h; actives raise or lower the signal.
Summary of the method: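 qRT-PCR readout (Fluidigm TaqMan), housekeeping-normalized to ACTB, GAPDH, POLR2A. HepaRG cells, 48 h exposure, 8-point half-log series from 100 uM in 0.5% DMSO, duplicates. Gain or loss of signal fitted against DMSO baseline.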
`O=C(O)c1cccc(C(=O)O)c1` was tested, and the outcome was “inactive”.
With `Cc1nccn1-c1ccc(Sc2cccc(C3(C(N)=O)CCOCC3)c2)cc1` the AC50 was 4.47 µM (active).
For `CCc1cccc(CC)c1N`, the outcome was “inactive”.
For `OCCOCCOCCO`, the outcome was “inactive”.
In the case of `CCCCCCCCCCCCCCO`, the outcome is reported as “inactive”.
With `c1ccc2ncccc2c1` the outcome was “inactive”.
In the case of `c1ccc(C(O[C@@H]2CCCN(CCc3ccc4c(c3)OCO4)C2)c2ccccc2)cc1`, the AC50 is reported as 63.6 µM (active).
For `COS(C)(=O)=O`, the outcome was “inactive”.
In the case of `OC(Cn1cncn1)(Cn1cncn1)c1ccc(F)cc1F`, the outcome is reported as “inactive”.
With `CCCCCCCCCCCCCCCCOS(=O)(=O)O` the outcome was “inactive”.
In the case of `CCCOc1ccc(S(=O)(=O)N2CCN(CC)CC2)cc1-c1nc2c(CC)n(Cc3ccccn3)nc2c(=O)[nH]1`, the AC50 is reported as 69.6 µM (active).
With `NC(=O)NN=Cc1ccc([N+](=O)[O-])o1` the outcome was “inactive”.
With `O=S1(=O)CCCO1` the outcome was “inactive”.
With `COc1cc(C(C)C)c2c(c1)S(=O)(=O)N(COc1cc(=O)n3cccc(OCCN4CCCCC4)c3n1)C2=O` the outcome was “inactive”.
For `Cc1ncc([C@@H](CCCCCCc2ccc3c(n2)NCCC3)CC(=O)O)cn1`, the outcome was “inactive”.

These compounds were tested on Early growth response protein 1 (EGR1) transcription factor, EGR1 (gene 1958) (assay: LTEA_HepaRG_EGR1: Life Technologies and Expression Analysis (LTEA) Assay for Early growth response protein 1 (EGR1) transcription factor using HepaRG (AID 2283490)). Conditions: mRNA level, 48 h; actives raise or lower the signal.
Summary of the method: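 EGR1 transcript levels quantified by qRT-PCR (Fluidigm arrays) against three housekeeping genes after 48 h chemical exposure of HepaRG cells. Eight-point half-log series topping at 100 uM, 0.5% DMSO vehicle, analyzed for gain or loss.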
For `CCCCCCCC1CCC(=O)O1` (centres undefined), the outcome was “inactive”.
`OC(CCl)CCl` was tested, and the outcome was “inactive”.
In the case of `Cn1c(=O)c2[nH]cnc2n(C)c1=O`, the outcome is reported as “inactive”.
`CCN(CC)C(=S)SSC(=S)N(CC)CC` was tested, and the outcome was “inactive”.
With `C[C@]12C=CC(=O)C=C1CC[C@H]1[C@@H]3C[C@@H](O)[C@](O)(C(=O)CO)[C@@]3(C)C[C@H](O)[C@@]12F` the outcome was “inactive”.
`Cn1cc[nH]c1=S` was tested, and the outcome was “inactive”.
In the case of `CC[C@H](C)C(=O)O[C@H]1C[C@H](O)C=C2C=C[C@H](C)[C@H](CC[C@@H](O)C[C@@H](O)CC(=O)O)[C@H]21`, the outcome is reported as “inactive”.
For `COc1cc2c(c(OC)c1OC)-c1ccc(OC)c(=O)cc1[C@@H](NC(C)=O)CC2`, the outcome was “inactive”.
With `NC(=O)N(O)[C@@H]1COc2cc(OCc3ccccc3)ccc21` the outcome was “inactive”.
In the case of `CCCCCCCCN(C)C`, the outcome is reported as “inactive”.
`O=c1[nH]cnc2c1ncn2[C@H]1CC[C@@H](CO)O1` was tested, and the outcome was “inactive”.
For `C=CN1CCCC1=O`, the outcome was “inactive”.
With `CC1(C)C(=O)N(Cl)C(=O)N1Cl` the outcome was “inactive”.
With `O=C1CN(N=Cc2ccc([N+](=O)[O-])o2)C(=O)N1` the outcome was “inactive”.
`CCCCC(CC)C(=O)OCCOCCOCCOC(=O)C(CC)CCCC` (centres undefined) was tested, and the outcome was “inactive”.
In the case of `Cc1nc(-c2ccccn2)ncc1C(=O)Nn1cc(C)c2cc(F)ccc21`, the outcome is reported as “inactive”.
For `OCc1ccccc1`, the outcome was “inactive”.
`CCCCN1C(=O)[C@@H]([C@H](O)C2CCCCC2)NC(=O)C12CCN(Cc1ccc(Oc3ccc(C(=O)O)cc3)cc1)CC2` was tested, and the outcome was “inactive”.
With `O=C(NO)C1(NS(=O)(=O)c2ccc(Oc3ccc(F)cc3)cc2)CCOCC1` the outcome was “inactive”.
`CCOC(N)=O` was tested, and the outcome was “inactive”.
With `O=C(O)c1cccc(C(=O)O)c1` the outcome was “inactive”.
`Cc1nccn1-c1ccc(Sc2cccc(C3(C(N)=O)CCOCC3)c2)cc1` was tested, and the AC50 was 21.9 µM (active).
In the case of `CCc1cccc(CC)c1N`, the outcome is reported as “inactive”.
In the case of `OCCOCCOCCO`, the outcome is reported as “inactive”.
`CCCCCCCCCCCCCCO` was tested, and the outcome was “inactive”.
`c1ccc2ncccc2c1` was tested, and the outcome was “inactive”.
With `c1ccc(C(O[C@@H]2CCCN(CCc3ccc4c(c3)OCO4)C2)c2ccccc2)cc1` the AC50 was 84.1 µM (active).
In the case of `COS(C)(=O)=O`, the outcome is reported as “inactive”.
`OC(Cn1cncn1)(Cn1cncn1)c1ccc(F)cc1F` was tested, and the outcome was “inactive”.
In the case of `CCCCCCCCCCCCCCCCOS(=O)(=O)O`, the outcome is reported as “inactive”.
`CCCOc1ccc(S(=O)(=O)N2CCN(CC)CC2)cc1-c1nc2c(CC)n(Cc3ccccn3)nc2c(=O)[nH]1` was tested, and the outcome was “inactive”.
In the case of `NC(=O)NN=Cc1ccc([N+](=O)[O-])o1`, the outcome is reported as “inactive”.
In the case of `O=S1(=O)CCCO1`, the outcome is reported as “inactive”.
`COc1cc(C(C)C)c2c(c1)S(=O)(=O)N(COc1cc(=O)n3cccc(OCCN4CCCCC4)c3n1)C2=O` was tested, and the AC50 was 15.4 µM (active).
In the case of `Cc1ncc([C@@H](CCCCCCc2ccc3c(n2)NCCC3)CC(=O)O)cn1`, the outcome is reported as “inactive”.

Each compound was assayed on Ezrin (EZR), EZR (gene 7430) (assay: LTEA_HepaRG_EZR: Life Technologies and Expression Analysis (LTEA) Assay for Ezrin (EZR) using HepaRG (AID 2283491)). Conditions: mRNA level, 48 h; actives raise or lower the signal.
Summary of the method: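 Differentiated human HepaRG cells, 48 h after plating, were exposed in serum-free induction medium for 48 hours to eight half-log concentrations up to 100 uM in 0.5% DMSO. EZR mRNA was measured by TaqMan qRT-PCR, normalized to ACTB, GAPDH and POLR2A, and fitted bidirectionally against DMSO.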
With `CC[C@H](C)C(=O)O[C@H]1C[C@H](O)C=C2C=C[C@H](C)[C@H](CC[C@@H](O)C[C@@H](O)CC(=O)O)[C@H]21` the outcome was “inactive”.
`COc1cc2c(c(OC)c1OC)-c1ccc(OC)c(=O)cc1[C@@H](NC(C)=O)CC2` was tested, and the outcome was “inactive”.
For `NC(=O)N(O)[C@@H]1COc2cc(OCc3ccccc3)ccc21`, the outcome was “inactive”.
For `O=c1[nH]cnc2c1ncn2[C@H]1CC[C@@H](CO)O1`, the outcome was “inactive”.
`CCCCC(CC)C(=O)OCCOCCOCCOC(=O)C(CC)CCCC` (centres undefined) was tested, and the outcome was “inactive”.
For `CCc1cccc(CC)c1N`, the outcome was “inactive”.
In the case of `CCCCCCCCCCCCCCCCOS(=O)(=O)O`, the outcome is reported as “inactive”.
`CCCOc1ccc(S(=O)(=O)N2CCN(CC)CC2)cc1-c1nc2c(CC)n(Cc3ccccn3)nc2c(=O)[nH]1` was tested, and the outcome was “inactive”.
In the case of `O=S1(=O)CCCO1`, the outcome is reported as “inactive”.
For `COc1cc(C(C)C)c2c(c1)S(=O)(=O)N(COc1cc(=O)n3cccc(OCCN4CCCCC4)c3n1)C2=O`, the outcome was “inactive”.
`Cc1ncc([C@@H](CCCCCCc2ccc3c(n2)NCCC3)CC(=O)O)cn1` was tested, and the outcome was “inactive”.

These compounds were tested on Cytochrome P450 3A7 (Homo sapiens) (UniProt P24462) (assay: LTEA_HepaRG_CYP3A7: Life Technologies and Expression Analysis (LTEA) Assay for CYP3A7 using HepaRG (AID 2283492)). Conditions: mRNA level, 48 h; actives raise or lower the signal.
Sequence of Cytochrome P450 3A7 (Homo sapiens) (P24462 whole entry, looked up): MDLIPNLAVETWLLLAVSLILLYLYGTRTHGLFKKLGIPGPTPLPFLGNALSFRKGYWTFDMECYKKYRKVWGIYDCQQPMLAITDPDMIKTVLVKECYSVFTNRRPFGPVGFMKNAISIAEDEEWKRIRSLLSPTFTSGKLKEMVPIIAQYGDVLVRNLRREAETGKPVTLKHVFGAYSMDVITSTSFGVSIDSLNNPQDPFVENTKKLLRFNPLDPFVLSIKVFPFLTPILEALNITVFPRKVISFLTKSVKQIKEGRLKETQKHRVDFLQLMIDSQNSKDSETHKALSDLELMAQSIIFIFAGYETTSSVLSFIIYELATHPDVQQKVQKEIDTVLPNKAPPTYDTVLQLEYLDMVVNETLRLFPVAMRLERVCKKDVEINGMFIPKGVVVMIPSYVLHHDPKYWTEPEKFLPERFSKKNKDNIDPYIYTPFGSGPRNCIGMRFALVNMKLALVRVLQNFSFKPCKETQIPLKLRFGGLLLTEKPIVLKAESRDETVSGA
Summary of the method: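 CYP3A7 transcript measured by qRT-PCR (ACTB, GAPDH, POLR2A normalization) after 48 h chemical exposure of HepaRG cells in duplicate. Eight half-log concentrations, maximum 100 uM, 0.5% DMSO vehicle; bidirectional curve fitting against DMSO baseline.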
With `Cn1c(=O)c2[nH]cnc2n(C)c1=O` the outcome was “inactive”.
With `C=CN1CCCC1=O` the outcome was “inactive”.
`CC1(C)C(=O)N(Cl)C(=O)N1Cl` was tested, and the outcome was “inactive”.
For `O=C1CN(N=Cc2ccc([N+](=O)[O-])o2)C(=O)N1`, the outcome was “inactive”.
With `Cc1nc(-c2ccccn2)ncc1C(=O)Nn1cc(C)c2cc(F)ccc21` the AC50 was 0.945 µM (active).
`OCc1ccccc1` was tested, and the outcome was “inactive”.
For `CCOC(N)=O`, the outcome was “inactive”.
For `COS(C)(=O)=O`, the outcome was “inactive”.
